# Screening results: PubChem, National Center for Advancing Translational Sciences (NCATS)
# G9a block = inhibitors of human histone lysine methyltransferase G9a. Q96KQ7. G9a H3K9 monomethylation, AlphaScreen, 2 h. Potency, µM (top dose mostly 102 µM), usual class: inhibitors. actives 8.8% (n = 350,000). AID 504332; also: nearly all actives have a fitted effect of over 75% in size
# Target sequence (Q96KQ7 913-1193 limits assumed): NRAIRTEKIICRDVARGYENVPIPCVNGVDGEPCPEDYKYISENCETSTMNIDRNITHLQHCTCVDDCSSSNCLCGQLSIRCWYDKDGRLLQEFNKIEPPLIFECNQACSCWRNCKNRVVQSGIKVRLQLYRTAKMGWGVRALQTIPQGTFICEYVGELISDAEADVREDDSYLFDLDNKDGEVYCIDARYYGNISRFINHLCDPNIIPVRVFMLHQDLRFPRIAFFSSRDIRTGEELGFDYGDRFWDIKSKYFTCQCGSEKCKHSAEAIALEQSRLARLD
#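 AlphaScreen detection with an anti-monomethyl H3K9 antibody quantified product after a 2 h room-temperature reaction containing 500 nM biotinylated H3K9 peptide, 20 µM SAM and 20 nM enzyme, which had been preincubated 15 min with compound.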
# Tau ThT inhib = tau fibrillization inhibition (ThT binding); P10636; Potency, µM (doses to about 57.4 µM), most hits filed as inhibitors; recombinant tau K18 P301L, heparin-induced fibrillization, ThT fluorescence; actives 2.1% (n = 270,000); also: nearly all actives have a fitted effect of over 55% in size
# Target sequence (P10636 561-689 P618L limits assumed): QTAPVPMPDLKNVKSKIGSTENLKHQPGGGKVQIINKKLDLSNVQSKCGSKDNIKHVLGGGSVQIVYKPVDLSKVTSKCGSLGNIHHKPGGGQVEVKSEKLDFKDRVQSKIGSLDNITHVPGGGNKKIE
#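 Recombinant human tau K18 fragment […] carrying P301L, 15 uM unlabeled plus 0.24 uM Alexa 594-labeled, was fibrillized with 20 uM heparin in 100 mM sodium acetate pH 7 for 6 hr at 37 C; 30 uM ThT fluorescence read after 1 hr.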
# Sfp PPTase inh = Sfp phosphopantetheinyl transferase inhibition | Biochemical Sfp PPTase activity, qHTS | Q9F4F7 | Potency, µM, usual class: inhibitors | AID 1490 | actives 3.5% (n = 310,000);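 also: the enzyme is Sfp with the accession as filed and its product quenches rhodamine fluorescence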
#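 Step 1, compound plus 15 nM Sfp-PPTase, 15 min, room temperature. Step 2, add rhodamine-CoA (5 uM) and BHQ-2-YbbR (12.5 uM). Step 3, read 525/598 nm fluorescence at 0 and 30 min.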
# Tau FP inhib = blocks human tau fibril formation measured by polarization. P10636. K18 P301L tau heparin fibrillization, Alexa594 FP, 6 h. Potency, µM (doses to about 57.7 µM), actives largely listed as inhibitors. actives 0.39% (n = 280,000); also: nearly all actives have a fitted effect of over 55% in size
#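 Read-out: fluorescence polarization of Alexa 594-labeled tau (0.24 uM), 555 nm excitation, 632 nm emission. Mixtures held 15 uM unlabeled K18 P301L, compound and 20 uM heparin, pH 7 acetate buffer, incubated 6 hr at 37 C.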
# Tau fluor cs = counter-screen for tau fibril formation inhibitors; tau K18 P301L Alexa594 fluorescence, heparin fibrillization; Potency, µM (series often up to 57.7 µM); actives 0.93% (n = 280,000); AID 1463; also: nearly all actives have a fitted effect of over 55% in size
#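 Human tau K18 P301L (15 uM unlabeled, 0.24 uM Alexa 594-labeled) in 100 mM sodium acetate pH 7 with 20 uM heparin, 6 hr at 37 C. ThT 30 uM added, 1 hr ambient; Alexa 594 FP and total fluorescence read at 555/632 nm.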
# FBPA coupling cs = inhibits coupling enzyme system, counter-screen for aldolase hits; coupling enzyme system counterscreen, AmpLite Red fluorescence; activity change, negative = inhibition, % at 58.2 µM, hits read low; actives 0.67% (n = 290,000); AID 2472; in the data active = activity change below about -30%
#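 Activity here indicates interference with the coupling reaction, not aldolase inhibition. Compounds at 57.5 uM final met coupling enzymes for 10 min at RT; substrate and AmpLite Red detection followed, with a 525/598 nm fluorescence read after 20 min.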
# Hits are given with their value; 0 = inactive; ? = inconclusive; - = no result given; [ ] = remark or other dose. Shown are actives, neighbours in structure and some others; about 11% of the full set was active somewhere. Unless noted, calls follow the shape of the dose curve; as a rule, active = well fitted curve in the direction sought with a large enough effect; inconclusive = small, poorly fitted or top-dose-only effect, or another doubt; inactive = no such curve, though single readings can be large; an effect the other way counts as inactive or inconclusive.
SMILES,G9a block,Tau ThT inhib,Sfp PPTase inh,Tau FP inhib,Tau fluor cs,FBPA coupling cs
C=CCNC(=S)Nc1ccc(C)c(S(=O)(=O)N2CCCCC2)c1,0,0,0,0,0,0
COc1ccc(NC(=O)CCc2c(C)nn(-c3ccc(N4CCOCC4)nn3)c2C)cc1Cl,0,?,-,0,0,-
Cc1ccccc1Nc1c(-c2c[nH]c3ccccc23)nc2ccc(Cl)cn12,0,0,-,?,?,-
CN(C)S(=O)(=O)c1cccc(NC(=O)c2cc(-c3cccs3)nc3ccccc23)c1,0,0,0,?,0,0
COc1ccc(NC(=O)CCn2c(=O)c3cccn3c3cccnc32)c(OC)c1,0,0,-,0,0,-
COC(=O)C1=C(C)N(c2cc(Cl)cc(Cl)c2)C(=O)C1,44.7µM,0,0,0,0,0
c1ccc(C2=Nc3ccccc3NC(c3ccccc3)C2)cc1 (centres undefined),35µM,?,0,0,0,0
COc1ccc(Cl)cc1NC(=O)c1ccccc1C,0,0,0,0,0,0
CCOC(=O)c1[nH]c2ccccc2c1NC(=S)Nc1ccccc1C,32µM,?,?,0,0,0
O=C(NCCCN1CCOCC1)C(C(=O)NCCCN1CCOCC1)c1ncc(C(F)(F)F)cc1Cl,?,0,0,0,0,0
O=C(N/N=C/c1cc2c(cc1Br)OCO2)c1ccccn1,0,0,0,0,0,0
CC1CCCCN1C(=O)Cn1cc(/C=C2/C(=O)Nc3ccccc32)c2ccccc21 (centres undefined),?,10µM,0,0,?,-
O=C1NC(=O)[C@@H]2C3c4ccccc4C=CN3[C@H](C(=O)c3cccs3)[C@H]12 (some centres undefined),10µM,28.2µM,79.4µM,?,0,-43.4
CCC1(C)Cc2c(sc3nn[nH]c(=O)c23)CO1 (centres undefined),40µM,0,0,0,0,0
O=C1N/C(=N\N=C\c2ccco2)SC1Cc1ccccc1[N+](=O)[O-] (centres undefined),0[12.7 µM],7.1µM,0,?,?,0
CCCN(CCC)CCCNC(=O)c1cc2c(=O)[nH]c3ccccc3c2s1,0,-,0,-,-,0
CCCOc1cccc(C2/C(=C(/O)c3ccncc3)C(=O)C(=O)N2CCCN(C)C)c1 (centres undefined),0[12.7 µM],0,0,0,0,0
CC1CCCN(C(c2ccccc2)c2sc3ncnn3c2O)C1 (centres undefined),-,0,0,0,0,0
COc1ccc(CCNC(=O)CS(=O)Cc2nc(-c3ccc(C)cc3)oc2C)c(OC)c1 (centres undefined),0,?,-,0,0,-
CON1C(=O)C(=O)N(OC)C2CCCCCC21 (centres undefined),0,0,0,0,0,0
O=C(CN1CCN(c2ccc(O)cc2)CC1)Nc1ccc2c(c1)OCCO2,7.9µM,?,10µM,0,0,0
COc1ccc2[nH]c(C)c(CCNC(=S)Nc3cc(C)cc(C)c3)c2c1,0,0,0,0,?,0
CC(=O)Nc1nc(SCC(=O)Nc2nnc(C)s2)[nH]c(=O)c1NC(=O)c1cccs1,0,0,0,0,0,0
COc1ccc2c(c1)-c1nc(NC(=O)c3ccco3)sc1CC2,25.1µM,?,0,0,?,0
[O-][n+]1onc2c1CCC(=N/O)/C2=N\Nc1ccccc1,25µM,14µM,32µM,?,?,0
SMILES,G9a block,Tau ThT inhib,Sfp PPTase inh,Tau FP inhib,Tau fluor cs,FBPA coupling cs
COc1ccccc1C(=O)NCc1nnnn1-c1ccc(C)c(C)c1,0,0,-,0,0,-
Cc1ccc(C(c2cc(Cl)c3cccnc3c2O)N2CCN(C)CC2)cc1 (centres undefined),3.55µM,-,35.5µM,-,-,0
COc1ccc(S(=O)(=O)Nc2c(C(=O)O)[nH]c3ccc(OC)cc23)cc1,7.94µM,-,0,-,-,0
O=C1CCCc2c1cc(C(=O)O)c(=O)n2-c1ccccc1,-,0,0,0,0,0
CCc1nnc(N/N=C/c2c(C)[nH]c3ccccc23)n1N,18µM,?,8.9µM,0,0,0
O=C(O)c1cccc(-c2ccc(/C=N/Nc3ccc([N+](=O)[O-])cc3)o2)c1,-,-,0,0,16µM[quencher],0
C=CCNC(=O)/C(=C\c1ccco1)NC(=O)c1ccco1,0,-,0,-,-,0
CCc1ccc(N2CC(C(=O)Nc3ccc(C)c(S(=O)(=O)N4CCOCC4)c3)CC2=O)cc1 (centres undefined),0,0,0,0,?,0
O=C/C=C/c1coc2ccc3ccccc3c2c1=O,0,14µM,0,0,?,0
COc1ccc(C)cc1NC(=O)c1nnn(-c2c(C)cccc2C)c1C,0,0,-,0,0,-
COc1ccc(OC)c(C2C(C(=O)c3sc(C)nc3C)=C(O)C(=O)N2CCN2CCOCC2)c1 (centres undefined),44.7µM,?,0,0,0,0
CN1CCN(C(=O)Cn2ncc3c4ccccc4n(Cc4ccc(Cl)cc4)c3c2=O)CC1,0,0,-,0,0,-
O=C(c1cc2cc(Cl)ccc2[nH]1)N1CCN(c2ccccn2)CC1,0,-,0,-,-,0
O=C(Nc1nccs1)c1ccc(NC(=O)C2CC=CCC2C(=O)O)cc1 (centres undefined),0,0,0,0,0,0
COc1ccc(-c2nnc(SCC(=O)NCc3ccc(C)cc3)nc2-c2ccc(OC)c(OC)c2)cc1OC,0,?,-,0,0,-
O=C(O)c1ccccc1C(=O)NC1Cc2ccccc2C1,0,0,0,0,0,0
O=C(Cn1c(=O)n(Cc2ccc(C(=O)NCc3ccc4c(c3)OCO4)cc2)c(=O)c2ccccc21)Nc1cccc(Cl)c1,0,0,-,?,0,-
CC(C)=C1C2C=CC1C1C(=O)N(c3ccc4c(c3)OCO4)C(=O)C21 (centres undefined),10µM,?,?,0,0,0
COc1cc(C(=O)Nc2nc(C)c(Cc3ccc4c(c3)OCO4)s2)cc(OC)c1OC,4µM,0,0,0,0,0
CC(C(=O)Nc1ccccc1-c1ccccc1)N1CCCCC1 (centres undefined),44.7µM,0,0,0,0,0
O=c1oc2ccc(Cl)cc2nc1/C=C(\O)c1ccco1,8.9µM,-,?,0,0,0
CC(C)COC(=O)c1ccc2c(c1O)C(=O)c1ccccc1C2=O,?,12.6µM,0,0,?,-40.9
CCC1CCCCN1C(=O)Cn1c(=O)n(-c2ccccc2C(F)(F)F)c(=O)c2c(C)c(C(=O)N(C)C)sc21 (centres undefined),0,0,-,0,0,-
CS/C(=N\S(=O)(=O)c1ccc(Cl)cc1)c1ccccc1,0,0,0,0,0,0
COc1ccc(CCNC(=O)c2ccc3c(c2)N(Cc2cccc(C)c2)C(=O)c2ccccc2S3(=O)=O)cc1OC,0,0,-,0,?,-
CC1CC(C)CN(C(=O)C(C)N(C)CC(=O)Nc2ccc(Cl)cc2)C1 (centres undefined),50µM,0,?,0,0,0
Cc1cc(N=Cc2c(O)n(-c3ccc4c(c3)OCO4)c(=O)c3ccccc23)ccn1,0,?,?,0,?,0
